Records with an inconclusive call do not appear. A number with no mark means an inactive call. Calls of active or inactive are those of the source.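 Rule for the calls: active = compounds whose potency, the dose giving half inhibition, is below 20 µM; inconclusive = compounds meeting neither the active nor the inactive rule; inactive = potency over 20 µM or below 50% inhibition when unfitted.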
What follows are compounds tested against Integrin alpha-IIb (Homo sapiens) (UniProt P08514) (assay: Platelet Adhesion Secondary Assay for Inhibitors of Platelet Integrin alphallb-beta3). Conditions: human platelet adhesion to fibrinogen, calcein fluorescence; inhibition: at 30 µM, hits give high values.
Chain of Integrin alpha-IIb (Homo sapiens) (P08514 whole entry, looked up): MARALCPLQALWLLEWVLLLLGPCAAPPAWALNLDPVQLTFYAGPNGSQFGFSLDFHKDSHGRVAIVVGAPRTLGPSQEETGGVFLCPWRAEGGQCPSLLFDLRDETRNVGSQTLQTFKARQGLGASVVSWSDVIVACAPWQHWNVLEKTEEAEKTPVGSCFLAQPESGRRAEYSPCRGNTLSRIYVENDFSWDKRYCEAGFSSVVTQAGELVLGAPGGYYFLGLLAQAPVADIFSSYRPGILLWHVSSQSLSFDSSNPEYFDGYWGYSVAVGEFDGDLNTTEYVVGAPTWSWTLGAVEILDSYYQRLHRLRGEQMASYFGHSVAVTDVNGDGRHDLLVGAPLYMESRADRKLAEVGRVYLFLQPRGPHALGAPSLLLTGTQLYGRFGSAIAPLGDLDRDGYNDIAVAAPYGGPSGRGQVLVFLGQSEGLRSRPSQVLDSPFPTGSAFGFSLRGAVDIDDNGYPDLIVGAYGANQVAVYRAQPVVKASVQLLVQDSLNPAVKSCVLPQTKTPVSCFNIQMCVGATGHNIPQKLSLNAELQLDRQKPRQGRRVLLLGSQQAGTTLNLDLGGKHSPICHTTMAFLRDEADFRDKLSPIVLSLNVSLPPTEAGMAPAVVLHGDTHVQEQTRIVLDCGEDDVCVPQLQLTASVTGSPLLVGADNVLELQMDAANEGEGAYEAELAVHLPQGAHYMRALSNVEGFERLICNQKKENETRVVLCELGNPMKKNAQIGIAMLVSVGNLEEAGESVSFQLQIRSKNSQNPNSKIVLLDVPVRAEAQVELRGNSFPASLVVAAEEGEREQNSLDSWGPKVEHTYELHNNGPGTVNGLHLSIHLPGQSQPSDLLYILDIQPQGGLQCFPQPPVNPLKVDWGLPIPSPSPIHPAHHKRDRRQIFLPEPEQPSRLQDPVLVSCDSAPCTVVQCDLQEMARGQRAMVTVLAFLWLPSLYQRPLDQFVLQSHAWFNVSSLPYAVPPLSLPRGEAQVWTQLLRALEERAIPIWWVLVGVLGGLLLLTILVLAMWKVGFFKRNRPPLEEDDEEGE
Excerpt: NIH Molecular Libraries Probe Production Network [MLPCN] NIH Chemical Genomics Center [NCGC] MLPCN Grant: 1 R03 MH083257-01 Assay Provider: Barry Coller, Rockefeller University NCGC Assay Overview: The alphaIIbbeta3 receptor plays a vital role in hemostasis and thrombosis, where receptor deficiency causes the hemorrhagic disorder, Glanzmann thrombasthenia, and uncontrolled receptor activation causes thrombosis and blood vessel occlusion. Small molecule inhibitors of alphaIIbbeta3, tirofiban and eptifibatide, have undesirable side effects thought to arise from conformational changes in alphaIIbbeta3. These changes transiently activate the receptor to cause spontaneous platelet aggregation and thrombus formation. […] This secondary assay measures the binding of human plates to fibrinogen, an extracellular matrix protein (Blue et al., 2008). Platelets were loaded with a fluorescent dye, calcein, and added to fibrinogen-coated plates. Following incubation, unbound platelets were removed by washing and bound platelets were detected by measuring fluorescence intensity. Inhibitors of alphaIIbbeta3 block platelet binding to fibrinogen and result in a decrease in fluorescence intensity.
NCGC Assay Protocol Summary: Human fibrinogen (50 ug/mL) in Tris/saline (100 mM NaCl, 50 mM Tris/HCl, pH 7.4; American Diagnostica, Stamford, CT) was added to black, clear-bottom, untreated polystyrene, nonsterile 384-well microtiter plate wells (Corning no. 3711; Acton, MA) using a peristaltic microplate dispenser (WellMate; Matrix, Hudson, NH). After incubating at 22 C for 1 hour, plates were washed 4 times with Tris/saline using an automated plate washer (ELX405; Bio-Tek, Winooski, VT), and wells were then blocked with HBMT (138 mM NaCl, 12 mM NaHCO3, 10 mM HEPES, 2.7 mM KCl, 0.4 mM NaH2PO4, 0.1% glucose, 0.35% BSA, pH 7.4) for at least 1 hour. After 2 additional washes, 15 uL HBMT was allowed to remain in each well. Compounds were added to the wells with a liquid handling robot (MiniTrak V; PerkinElmer, Wellesley, MA) using a pin tool (VP Scientific, San Diego, CA) that added 0.1 uL compound in DMSO. Fifteen microliters 5E11/L calcein-labeled platelets were then added (2.5E11/L final concentration). After 1 hour of adhesion, wells were washed 4 times with HBMT-CaCl2/MgCl2 and the plates were read by an Envision (Perkin Elmer) to detect calcein fluorescence (490 nm excitation and 515 nm emission). Positive controls consisted of wells containing platelets without compounds. Negative controls were wells containing platelets and known inhibitors of alphaIIbbeta3, including mAbs 7E3 and 10E5, and EDTA. Reference Blue R, Murcia M, Karan C, Jirouskova M, and Coller BS. Application of high-throughput screening to identify a novel alphaIIb-specific small- molecule inhibitor of alphaIIbbeta3-mediated platelet interaction with fibrinogen. Blood. 2008, 111(3):1248-56

Q: C[C@H](N)C(=O)Nc1cccc(-c2nn3c(=O)cc(N4CCNCC4)nc3s2)c1 was tested. Which Potency did it give?
A: 8.2 µM (active)

Q: How did the inhibition turn out when Cc1noc(C)c1-c1cccc(-c2nn3c(=O)cc(N4CCNCC4)nc3s2)c1 was run?
A: 26%

Q: For COCc1nn2c(=O)cc(N3CCNCC3)nc2s1, which inhibition is on record?
A: 18%

Q: How did the inhibition turn out when O=C(Nc1cccc(-c2nn3c(=O)cc(N4CCNCC4)nc3s2)c1)c1ccon1 was run?
A: 32%

Q: For O=C(O)c1cccc(-c2cccc(-c3nn4c(=O)cc(N5CCNCC5)nc4s3)c2)c1, which Potency is on record?
A: 0.46 µM (active)

Q: O=C(O)c1cc(-c2cccc(-c3nn4c(=O)cc(N5CCNCC5)nc4s3)c2)cs1 was tested. Which Potency did it give?
A: 2.4 µM (active)

Q: CCc1nn2c(=O)cc(NC3CNC3)nc2s1 was tested. Which inhibition did it give?
A: 23%

Q: For CCc1nn2c(=O)cc(N3C(C)CNCC3C)nc2s1 (stereo not given), which inhibition is on record?
A: 27%

Q: Which inhibition does the source give for CCc1nn2c(=O)cc(-c3ccncc3)nc2s1 here?
A: 25%

Q: NCC(=O)Nc1cccc(-c2nn3c(=O)cc(N4CCNCC4)nc3s2)c1 was tested. Which Potency did it give?
A: 1.1 µM (active)

Q: For CNCC(=O)Nc1cccc(-c2nn3c(=O)cc(N4CCNCC4)nc3s2)c1, which inhibition is on record?
A: 24%

Q: O=C(O)c1ccc(-c2nn3c(=O)cc(N4CCNCC4)nc3s2)cc1 was tested. Which inhibition did it give?
A: 48%

Q: How did the inhibition turn out when CC(C)(C)c1nn2c(=O)cc(N3CCNCC3)nc2s1 was run?
A: 21%

Q: How did the Potency turn out when NC(=O)c1ccc(-c2cccc(-c3nn4c(=O)cc(N5CCNCC5)nc4s3)c2)cc1 was run?
A: 0.855 µM (active)

Q: Nc1ncc(-c2cccc(-c3nn4c(=O)cc(N5CCNCC5)nc4s3)c2)cn1 was tested. Which Potency did it give?
A: 3.5 µM (active)

— PubChem BioAssay AID2634 (National Center for Advancing Translational Sciences (NCATS), 2010)
